# Tg IFNy HTS = T. gondii growth inhibition with IFN-gamma, primary screen, cell-based. 69,000 compounds, 3.8% hits. activity change, negative = inhibition, % (concentration not given with the values). Toxoplasma gondii growth in IFN-gamma-treated host cells; active compounds read low; in the data active = activity change below about -70%, passing the limit was not always enough;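 also: host cells are HeLa cells infected with Toxoplasma gondii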
# * hit, by the source's call; i = inactive. Many of the other results were omitted from the sample, so hits are more common in it than they were.
SMILES,Tg IFNy HTS
C#CCOc1c(C)c(C)nc2cc(C3CCOCC3)nn12,1.5
CCOc1cccc(C2c3[nH]c4ccccc4c3CCN2C(=O)c2ccccc2F)c1 (stereo not drawn),-64.5
Cc1cccc(C)c1NC(=O)C(=O)NCCc1csc(-c2cccc(F)c2)n1,25.1
Cc1cc(N2CC[C@@H](N3CCOCC3)[C@H](O)C2)c2cc3c(cc2n1)OCO3,-53.5
COc1ccc(-c2noc(C3CN(S(=O)(=O)CCc4ccncc4)CCO3)n2)cc1 (stereo not drawn),163.5
Nc1ccc(-c2ccc3ncc4ccc(=O)n(-c5cccc(C(F)(F)F)c5)c4c3c2)cn1,-75.9*
COc1ccc(-c2ccc3c(c2)[C@@H]2[C@@H](CCN2C(=O)Nc2ccccc2OC)[C@@H](CO)N3C)cc1,-72.4*
CN(c1cncc(C(=O)N2CCN(c3cccc(Cl)c3)CC2)c1)S(=O)(=O)c1ccccc1,-15.1
CN(C)C(=O)CN1CCOCC2(CCN(C(=O)Nc3ccc(Cl)cc3)CC2)C1,-0.1
Cc1noc(C)c1CCNc1ncc2c(n1)c1ccc(Cl)cc1n1ccnc21,-72.5*
CCCC(NC(=O)c1cnc(N2CCOCC2)nc1)c1cccs1 (stereo not drawn),100.4
O=S(=O)(C1CC1)N1CCOC2(CCCN(c3ccccc3)C2)C1 (stereo not drawn),-41.7
COc1cc(-c2n[nH]c(=S)n2-c2ccccc2Cl)cc(OC)c1OC,62.8
C[C@@H]1CCCCO[C@H](CN(C)Cc2ccncc2)[C@@H](C)CN([C@H](C)CO)C(=O)c2cc(NS(=O)(=O)c3ccc(Cl)cc3)ccc2O1,-23.0
CCc1ccccc1NC(=O)C(=O)NCCc1sc(-c2ccc(Cl)cc2)nc1C,153.9
Cc1cnc(C(=O)N2C[C@@H]3COC[C@@]3(CNS(C)(=O)=O)C2)cn1,-0.6
O=C(CCN1CCN(c2nc3ccccc3o2)CC1)Nc1ccccc1F,-2.1
CCC1CN(C(=O)c2ccccc2NC(=O)c2ccc(C)o2)CCN1 (stereo not drawn),-1.5
C[C@H](CO)N1C[C@H](C)[C@@H](CN(C)C(=O)Cc2cccnc2)Oc2cc(C#Cc3ccccc3F)ccc2S1(=O)=O,-107.7*
CC(C)CCNC(=O)c1nc(Nc2ccccc2)c2ccccc2n1,-46.5
CS(=O)(=O)N1CCN(c2ccc3ccc(C(=O)NC4CCCC4)cn23)CC1,1.9
CN1CC(=O)N(c2cccnc2)CC12CCN(c1ncc(F)cn1)C2 (stereo not drawn),5.4
CCC(NC(=O)c1cc(-c2c(C)nn(C)c2C)n[nH]1)c1ccc(F)cc1 (stereo not drawn),-1.0
CCS(=O)(=O)c1cccc(-c2cc(C(=O)NC3CCN(C)CC3)c(C)c3[nH]c4ncc(C)cc4c23)c1,-80.2*
C=CCSc1ncnc2c1sc1nc(C)cc(C)c12,99.1
SMILES,Tg IFNy HTS
C[C@@H]1CN([C@H](C)CO)S(=O)(=O)c2ccc(C#CC3(O)CCCC3)cc2O[C@@H]1CN(C)C(=O)Nc1cccc(F)c1,-98.7*
CC(C)n1nc2c(cc1=O)CN(C(=O)c1ccc3c(c1)OCO3)CC2,-80.3*
CCCCS(=O)(=O)N1CCC2(COCc3cnc(N4CCOCC4)nc32)C1 (stereo not drawn),2.3
COc1ccc(NC(=O)c2nnn(Cc3nc(-c4cccc(Cl)c4)oc3C)c2C)cc1,-110.3*
Cc1cc(C)c(NC(=O)c2nnn(Cc3nc(-c4ccccc4C)oc3C)c2C)c(C)c1,10.4
Cc1oc(C2CCN(S(=O)(=O)c3ccccc3F)CC2)nc1C(=O)N1CCCC1,29.5
CN1CC2CCCC(C1)C2CC(=O)NCc1ccco1 (stereo not drawn),26.1
Cc1[nH]c2c(CN3CCNC(C(=O)NC4CC4)C3)cccc2c1C (stereo not drawn),8.6
COc1ccc(-c2ccccc2[C@H]2[C@@H](C#N)N(C(=O)NC(C)C)[C@H]2CO)cc1,-12.0
CNC(=O)[C@]12CCC3(CCN(C(=O)C4CCOCC4)CC3)[C@H]1CN(C(C)=O)C2,4.2
Cn1c(=O)c(C(=O)Nc2cnn(Cc3cccc(F)c3)c2)nc2ccccc21,-17.4
O=C(NCc1cccc(Cl)c1)c1ccc2c(c1)CCC(=O)N2Cc1ccccc1,-99.5*
CS(=O)(=O)c1ccc(-c2cc(N)nc3[nH]ccc23)cc1,4.0
COc1ccc(-c2nc(C)c(CCNC(=O)C(C)(C)C)s2)cc1,i
Cn1cc(C(CNC(=O)Nc2cccc(Cl)c2)c2cccnc2)c2ccccc21 (stereo not drawn),i
Cc1cccc(-c2noc(CCC(=O)N3CCc4cc(Cl)ccc43)n2)c1,2.6
COc1ccccc1CNc1nc(-c2nnc(-c3cccc(C)c3)o2)nc2ccccc12,-89.8*
Cn1cnc2cc3c(Nc4cccc(Br)c4)ncnc3cc21,0.7
O=C(COc1ccccc1)N1CCN(S(=O)(=O)c2cc3c4c(c2)CCN4C(=O)CC3)CC1,17.9
O=c1[nH]c2ccccc2c(O)c1-c1nc(-c2ccc(Br)cc2)no1,26.5
COc1ccc(Cl)cc1S(=O)(=O)N1CCc2nc(-c3ccccc3)sc2C1,-118.1*
Cc1cccc(S(=O)(=O)N2CCC3(CC(C(=O)N(C)Cc4ccccn4)=NO3)C2)c1 (stereo not drawn),28.2
Cc1ccc(-c2nc3c(s2)CN(S(=O)(=O)c2ccc(Cl)cc2)CC3)cc1,23.3
COCC(=O)Nc1cccc(-c2ccc3c(c2)OCO3)c1,37.8
CC(CNc1nc(-c2nnc(-c3ccccc3)o2)nc2ccccc12)c1ccccc1 (stereo not drawn),-115.4*
SMILES,Tg IFNy HTS
COc1ccc(-c2nc(CN(c3ccccc3OC)S(=O)(=O)c3ccccc3C)c(C)o2)cc1,-49.5
Cc1cnn(CC(=O)Nc2cccc(CCc3ccncc3)c2)c1,13.3
CCn1nc(C(=O)Nc2ccccc2-c2ccc(OC)cc2)c2ccccc2c1=O,-35.6
CSc1nnc(C2CCCN(CC(=O)Nc3nccs3)C2)n1C (stereo not drawn),17.5
CCc1csc(-c2ccc(S(=O)(=O)NCCN3CCCCC3C)s2)n1 (stereo not drawn),-52.9
COCC(C)NC(=O)c1ccc(C2SCC(=O)N2Cc2ccco2)cc1 (stereo not drawn),14.6
C[C@]12CCC3c4ccc(O)cc4CCC3C1C[C@@H](O)[C@@H]2O (stereo partly drawn),-4.0
CC(=O)Nc1nc(C(=O)N2CCC(c3cc4ncccc4cn3)CC2)cs1,-29.3
O=C(Cn1c(SCC(=O)N2CCc3ccccc3C2)nc2ccccc21)NC1CCCC1,2.6
CCOc1ccc(-c2nc(CN3CCN(C(=O)NC4CCCCC4)CC3)c(C)o2)cc1,3.7
CCCN1C(=O)CCc2cc(NS(=O)(=O)c3ccc(C(F)(F)F)cc3)ccc21,-82.3*
C(=C/c1ccc2ccccc2n1)/c1ccc2c(c1)OCO2,-93.6*
CCOC(=O)c1c(NC2=NC3(CCCCC3)Cc3ccccc32)sc2c1CCCC2,31.0
CC(C)(C)c1ccc(NC(=O)CSc2ccc(Cl)cc2)cc1,56.1
Cn1cc(SCC(=O)NCc2cc(=O)[nH]c(C(C)(C)C)n2)c2ccccc21,7.3
COc1cc(CNc2nc(-c3nnc(-c4ccc(C)cc4)o3)nc3ccccc23)cc(OC)c1OC,-45.7
COc1ccc(S(=O)(=O)NCCc2sc(-c3ccc(C)cc3)nc2C)cc1OC,36.2
Cc1ccc(CC(=O)N2CCC3(CC2)NC(=O)c2ccc(F)cc2N3C)cc1,4.5
Cc1nc(-c2ccccc2)sc1CCNS(=O)(=O)c1ccccc1,368.7
Cc1ccc2nc(-c3cc4cccc(C)c4[nH]c3=O)c(NCC3CCCO3)n2c1 (stereo not drawn),141.4
Cc1onc(-c2c(Cl)cccc2Cl)c1-c1nnc(NC(=O)c2ccco2)s1,-61.2
O=C(Cc1ccccc1)Nc1ccc(Cl)cc1,-60.1
